The record followed here is PubChem BioAssay (NCATS).

Experiment [1] can be described thus: Cell Viability - HepG2 (AID 433; calls by dose curve;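 further: potency means the concentration at half of the fitted maximal effect; cells exposed to compound for 40 hours; potency for ATP loss meaning cytotoxicity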). Conditions: qHTS. Put shortly: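 HepG2 hepatocellular carcinoma cells (1500/well) were treated with compounds for 40 h at 37 °C in complete medium; intracellular ATP was read by CellTiter-Glo luminescence. Data were normalized to DMSO and 100 uM tamoxifen, and AC50 came from Hill fits.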
A short description of experiment [2]: Cell Viability - SH-SY5Y (AID 544).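 Further: cells exposed to compound for 40 hours; nearly all actives have a fitted effect of over 55% in size.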 Further: potency means the concentration at half of the fitted maximal effect. The settings on record: SH-SY5Y neuroblastoma cell viability; viability change, negative = cytotoxic: at 92.2 µM (top of the series). Put shortly:
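Luminescent ATP read-out (CellTiter-Glo) measures loss of viable SH-SY5Y neuroblastoma cells after 40 hr compound exposure at 37 °C. AC50 values derive from standard Hill modelling of qHTS concentration-response data.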

Experiment [3] in a line: Cell Viability - Mesenchymal (AID 546).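 Further: cells exposed to compound for 40 hours before reading.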 Further: potency means the concentration at half of the fitted maximal effect. Put shortly: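 Normal human renal glomerulus-derived kidney mesenchymal cells, 1000 per well in complete medium, were treated with compounds for 40 hr at 37 °C. Viability was read as intracellular ATP by CellTiter-Glo luminescence; AC50 values came from Hill-equation fits of qHTS concentration-response data.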
Experiment [4] is described as follows: Cellular Toxicity (caspase-3) HUV-EC-C (AID 656). The method, boiled down: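 HUV-EC-C endothelial cells, 1000/well, were pre-incubated 5 hr at 37°C, then exposed to compounds for 16 hr at 37°C. Caspase-Glo 3/7 luminescence was read after 20 min at room temperature. AC50 came from Hill fits, normalized to DMSO and 100 uM tamoxifen.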
The nature of experiment [5]: Cellular Toxicity (caspase-3) Mesangial (AID 660).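 Further: combined caspase 3 and 7 activity read by Caspase-Glo luminescence; cells exposed to compound for 16 h before the caspase read.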 The method, boiled down: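 Mesangial cells, 1000/well, 5 h settle at 37 °C; compound 16 h, 37 °C; Caspase-Glo 3/7 reagent 20 min RT; luminescence. Norm.: DMSO = 0%, tamoxifen 100 uM = 100%. AC50, Hill fit.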
Experiment [6] is described as follows: Cellular Toxicity (caspase-3) SK-N-SH (AID 661).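 Further: 0% = DMSO basal and 100% = 10 µM staurosporine.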 The method, boiled down:
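Human neuroblastoma SK-N-SH, 1500 cells/well, 5 hr pre-incubation, then compound 16 hr, 37 °C. Caspase-Glo 3/7 reagent, 1 hr RT, luminescence. Norm. to DMSO/10 uM staurosporine; Hill-fit AC50.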

Experiment [7] is described as follows: Cell Viability - LYMP2-023 (AID 975).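 Further: cells exposed to compound for 24 hours at 37 °C; nearly all actives have a fitted effect of over 55% in size.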 Further: potency means the concentration at half of the fitted maximal effect. Put shortly: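 2500 cells/well, 5 hr 37 C; cpd 24 hr 37 C; CellTiter-Glo, 30 min RT; luminescence. qHTS conc-response, Hill fit -> AC50. Pos ctrl tetraoctylammonium bromide.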
Experiment [8] can be described thus: Cell Viability - LYMP2-014 (AID 983).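 Further: cells exposed to compound for 24 h at 37 °C; plate controls were DMSO only for no effect and 92 µM tetraoctylammonium bromide for full effect; nearly all actives have a fitted effect of over 50% in size.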 Put shortly:
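Luminescent ATP signal (CellTiter-Glo, 30 min at room temperature) serves as the viability read-out after 24 hr compound exposure at 37 C. Cells were seeded at 2500 per well and settled 5 hr beforehand.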

Experiment [9] is described as follows: Cell Viability - LYMP2-026 (AID 989).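 Further: cells exposed to compound for 24 h at 37 °C; on the % scale 0 is the no-effect control and ±100 the full control effect; nearly all actives have a fitted effect of over 50% in size.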 The method, boiled down: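 Luminescent ATP signal (CellTiter-Glo, 30 min room temperature) measures viable lymphoblastoid cells after 24 hr compound treatment at 37 C. Decreased ATP reflects acute toxicity; AC50 values come from Hill-equation modeling.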
Experiment [10] has as its target Peroxisome proliferator-activated receptor delta (Homo sapiens) (UniProt Q03181). Briefly: qHTS assay for small molecule agonists of peroxisome proliferator-activated receptor delta signaling (AID 588534; calls by dose curve;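 further: 0% = DMSO basal wells and 100% = positive control agonist at 10 µM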). The method, boiled down:
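Fluorescence from CCF4 substrate cleavage by beta-lactamase reporter, read 2 hrs at RT, measured agonist activity. Compounds were tested with 18 hrs exposure at 37 C. Concentration-response data fitted to Hill equation.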
(In general: qHTS replaces the single test concentration by a dilution series.)

Experiment [11] concerns the target Vitamin D3 receptor (Homo sapiens) (UniProt P11473). The experiment is described as follows: qHTS assay for small molecule antagonists of vitamin D receptor signaling (AID 588541; calls by dose curve;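 further: receptor activated by calcitriol during compound treatment; on the % scale 0 is the no-effect control and ±100 the full control effect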). The method, boiled down: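 VDR-UAS-bla HEK293T cells (2000/well, 2% charcoal-stripped FBS) were treated with titrated compounds plus 1-alpha,25-dihydroxyvitamin D3 (50 nM or 3 nM final) for 16 h at 37 C. CCF4 beta-lactamase fluorescence was read; Hill fits gave IC50.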

The target is the same in experiment [12]. The experiment is described as follows: qHTS assay for small molecule agonists of vitamin D receptor signaling (AID 588543; calls by dose curve;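 further: 0% = DMSO basal and 100% = reference agonist control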). The method, boiled down: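 GeneBLAzer VDR-UAS-bla HEK293T cells in 2% charcoal-stripped FBS medium were dosed with compound titrations for 16 h at 37 °C; CCF4 β-lactamase readout (405 nm ex, 460/530 nm em). EC50 and efficacy from Hill fits, normalized to 50 nM calcitriol (100%) and DMSO (0%).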

Experiment [13] concerns the target Voltage-gated inwardly rectifying potassium channel KCNH2 (Homo sapiens) (UniProt Q12809). The experiment is described as follows: qHTS Assay for Small Molecule Inhibitors of the Human hERG Channel Activity (AID 588834).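 Further: top concentration of the series differs between compounds; on the % scale 0 is the no-effect control and ±100 the full control effect; lower thallium flux fluorescence means stronger hERG block; nearly all actives have a fitted effect of over 50% in size.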 The method, boiled down: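 U2OS cells transduced with hERG via BacMam (MOI ~100), plated 2000/well, loaded with FluxOR thallium dye, compound ~10 min, then stimulation buffer; fluorescence decrease read kinetically; AC50 from Hill fits.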

The nature of experiment [14]: qHTS assay for small molecule activators of the p53 signaling pathway (AID 651743; active means well fitted activation curve with a large enough effect in the signal ratio, not every such curve was filed as active; the % refers to the signal ratio; further: % of control where 0% means no effect). The settings on record: HCT-116 p53RE-bla, beta-lactamase FRET ratio, 16 h; activation: active compounds read high. Put shortly:
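Cell-based beta-lactamase reporter (p53 response elements, HCT-116 background). After a 5-hour preincubation, cells received compound for 16 hours at 37 C; substrate development ran 2 hours at room temperature.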

Experiment [15] is described as follows: qHTS assay for small molecule disruptors of the mitochondrial membrane potential - 1 hr assay (AID 651754; calls by dose curve; further: on the % scale 0 is the no-effect control and ±100 the full control effect; nearly all actives have a fitted effect of over 35% in size). Put shortly:
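HepG2, 2,000 cells/well, overnight attachment; cpd or DMSO 1 hr, 37C/5% CO2; Mito-MPS dye 30 min, 37C; fluorescence monomer (490/535) and aggregate (540/590).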

Experiment [16] concerns the target Nuclear receptor ROR-gamma (Homo sapiens) (UniProt P51449). The experiment is described as follows: qHTS assay for small molecule antagonists of the retinoid-related orphan receptor gamma (ROR-gamma) signaling pathway (AID 651802).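 Further: CHO cells with doxycycline-induced ROR-gamma expression; luciferase reporter luminescence driven by ROR response element; on the % scale 0 is the no-effect control and ±100 the full control effect; nearly all actives have a fitted effect of over 60% in size.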 The method, boiled down:
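CHO, TET-inducible ROR + RORE-LUC reporter, 1536-well qHTS. Compound pinned, doxycycline added, 16hr 37C/5% CO2. ONE-Glo, 30 min RT, luminescence; signal drop scored as antagonism.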

Experiment [17] is described as follows: qHTS assay for small molecule agonists of the antioxidant response element (ARE) signaling pathway measured by Nrf2-dependant transcriptional activity - cell viability counter screen (AID 720653; active means well fitted curve in the direction sought with a large enough effect in the repeat runs; an effect the other way counts as inactive or inconclusive; further: on the % scale 0 is the no-effect control and ±100 the full control effect). The settings on record: ARE-bla HepG2 viability, CellTiter-Glo ATP luminescence, 16 h; active compounds read low. Put shortly:
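ARE-bla HepG2 cells (2,000/well) rested 5 hrs at 37C/5% CO2, then exposed to compounds in DMSO for 16 hrs. Viability was read in the same wells as intracellular ATP by luminescence, 30 min at room temperature after reagent addition.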

The nature of experiment [18]: Cellular Toxicity (caspase-3) Hek293 (AID 664).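 Further: cells exposed to compound for 16 h at 37 °C before readout.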 Conditions: HEK293 caspase-3 activation, DMSO = 0%, 100 µM tamoxifen = 100%; at 92.2 µM (top of the series). The method, boiled down:
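Cells plated, 5 hr at 37 °C; compounds added; 16 hr at 37 °C; Caspase-Glo 3/7 reagent, 20 min RT; luminescence read. Activation expressed relative to DMSO and 100 uM tamoxifen, AC50 by Hill model.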

Experiment [19] in a line: Cellular Toxicity (caspase-3) NIH 3T3 (AID 666).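 Further: caspase signal read after 16 h compound exposure.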 Further: potency means the concentration at half of the fitted maximal effect.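 On caspase-3 activation: 0% = DMSO basal and 100% = 100 µM tamoxifen stimulation.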 Put shortly:
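Luminescence from aminoluciferin released by caspase-3/7 cleavage of a peptide substrate served as read-out. Mouse fibroblast NIH 3T3 cells were exposed to compounds over a concentration range for 16 hours, and AC50 values came from standard Hill modelling.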

Experiment [20] in a line: Cellular Toxicity (caspase-3) HepG2 (AID 654).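 Further: cells exposed to compound for 16 hours before reading; 0% = DMSO alone and 100% = caspase signal from 100 µM tamoxifen.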 Put shortly:
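Cells plated 5 hr at 37 °C, compound added, incubated 16 hr at 37 °C. Caspase-Glo 3/7 reagent followed, 20 min at room temperature, then luminescence read. Activation scored as signal increase; AC50 from Hill fit.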

Values joined by “and” are separate entries in the source; they are usually repeats but may differ in a detail not shown here. Identical values can stand only once. Values without a mark were called inactive. Records with an inconclusive call do not appear. Active and inactive are the calls of the source. Unless noted, the call rests on the fitted dose curve; in most records, active means well fitted curve in the direction sought with a large enough effect; inconclusive means small, poorly fitted or top-dose-only effect, or another doubt; inactive means no such curve, though single readings can be large; an effect the other way counts as inactive or inconclusive. Where only a bound is given, the exact number is not on record here.

Chain of Peroxisome proliferator-activated receptor delta (Homo sapiens) (Q03181 whole entry, looked up): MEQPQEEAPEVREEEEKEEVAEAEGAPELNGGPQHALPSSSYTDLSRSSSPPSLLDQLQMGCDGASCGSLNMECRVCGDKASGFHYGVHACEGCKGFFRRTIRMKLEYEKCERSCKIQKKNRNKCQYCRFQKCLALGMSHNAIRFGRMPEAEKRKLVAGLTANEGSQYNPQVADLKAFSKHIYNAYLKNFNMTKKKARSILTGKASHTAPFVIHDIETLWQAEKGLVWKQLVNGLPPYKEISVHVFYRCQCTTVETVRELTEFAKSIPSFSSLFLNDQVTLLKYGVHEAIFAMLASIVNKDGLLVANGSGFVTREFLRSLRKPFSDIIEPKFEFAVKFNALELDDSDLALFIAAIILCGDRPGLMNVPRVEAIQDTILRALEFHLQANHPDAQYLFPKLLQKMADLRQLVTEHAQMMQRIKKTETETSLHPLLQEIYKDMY
Chain of Voltage-gated inwardly rectifying potassium channel KCNH2 (Homo sapiens) (Q12809 whole entry, looked up): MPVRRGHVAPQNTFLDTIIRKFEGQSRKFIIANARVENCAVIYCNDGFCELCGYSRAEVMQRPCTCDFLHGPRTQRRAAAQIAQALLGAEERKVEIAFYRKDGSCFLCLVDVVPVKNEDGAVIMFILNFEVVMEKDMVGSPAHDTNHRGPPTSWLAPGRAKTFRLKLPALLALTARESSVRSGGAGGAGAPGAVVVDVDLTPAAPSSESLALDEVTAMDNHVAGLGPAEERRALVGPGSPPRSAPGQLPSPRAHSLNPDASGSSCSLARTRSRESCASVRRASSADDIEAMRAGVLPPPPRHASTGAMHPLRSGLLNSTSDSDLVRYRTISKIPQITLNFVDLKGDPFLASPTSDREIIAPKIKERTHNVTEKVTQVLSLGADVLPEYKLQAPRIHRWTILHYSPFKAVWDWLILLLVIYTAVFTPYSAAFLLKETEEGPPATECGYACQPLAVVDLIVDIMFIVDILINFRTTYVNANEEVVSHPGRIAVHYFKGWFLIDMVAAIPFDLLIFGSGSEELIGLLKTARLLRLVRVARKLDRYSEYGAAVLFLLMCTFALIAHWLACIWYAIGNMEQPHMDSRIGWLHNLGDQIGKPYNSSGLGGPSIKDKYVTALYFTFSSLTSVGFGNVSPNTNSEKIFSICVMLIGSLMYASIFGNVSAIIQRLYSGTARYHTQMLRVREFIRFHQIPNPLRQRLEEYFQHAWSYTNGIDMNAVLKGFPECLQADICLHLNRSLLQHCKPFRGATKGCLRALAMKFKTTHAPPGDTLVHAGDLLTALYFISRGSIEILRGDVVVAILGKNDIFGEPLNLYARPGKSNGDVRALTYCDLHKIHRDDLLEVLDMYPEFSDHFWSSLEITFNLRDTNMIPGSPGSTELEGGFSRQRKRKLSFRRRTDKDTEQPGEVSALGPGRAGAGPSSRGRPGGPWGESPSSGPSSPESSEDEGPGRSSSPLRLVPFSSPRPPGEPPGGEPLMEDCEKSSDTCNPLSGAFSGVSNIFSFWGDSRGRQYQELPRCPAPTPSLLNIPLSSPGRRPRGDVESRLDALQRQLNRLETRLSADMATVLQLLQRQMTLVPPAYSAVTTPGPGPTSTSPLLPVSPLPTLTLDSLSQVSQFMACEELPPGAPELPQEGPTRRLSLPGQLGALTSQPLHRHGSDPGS
Chain of Vitamin D3 receptor (Homo sapiens) (P11473 whole entry, looked up): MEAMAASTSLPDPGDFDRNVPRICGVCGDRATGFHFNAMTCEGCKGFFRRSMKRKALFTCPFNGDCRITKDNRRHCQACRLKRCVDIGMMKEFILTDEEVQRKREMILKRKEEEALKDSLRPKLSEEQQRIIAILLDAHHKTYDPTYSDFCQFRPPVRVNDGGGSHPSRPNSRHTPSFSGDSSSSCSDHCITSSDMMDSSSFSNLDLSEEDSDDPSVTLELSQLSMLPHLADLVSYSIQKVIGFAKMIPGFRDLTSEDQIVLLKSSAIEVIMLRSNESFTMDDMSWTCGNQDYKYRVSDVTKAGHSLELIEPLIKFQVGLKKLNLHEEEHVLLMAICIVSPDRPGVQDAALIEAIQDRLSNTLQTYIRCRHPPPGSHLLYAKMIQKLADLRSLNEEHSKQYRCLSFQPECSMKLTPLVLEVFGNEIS
Chain of Nuclear receptor ROR-gamma (Homo sapiens) (P51449 whole entry, looked up): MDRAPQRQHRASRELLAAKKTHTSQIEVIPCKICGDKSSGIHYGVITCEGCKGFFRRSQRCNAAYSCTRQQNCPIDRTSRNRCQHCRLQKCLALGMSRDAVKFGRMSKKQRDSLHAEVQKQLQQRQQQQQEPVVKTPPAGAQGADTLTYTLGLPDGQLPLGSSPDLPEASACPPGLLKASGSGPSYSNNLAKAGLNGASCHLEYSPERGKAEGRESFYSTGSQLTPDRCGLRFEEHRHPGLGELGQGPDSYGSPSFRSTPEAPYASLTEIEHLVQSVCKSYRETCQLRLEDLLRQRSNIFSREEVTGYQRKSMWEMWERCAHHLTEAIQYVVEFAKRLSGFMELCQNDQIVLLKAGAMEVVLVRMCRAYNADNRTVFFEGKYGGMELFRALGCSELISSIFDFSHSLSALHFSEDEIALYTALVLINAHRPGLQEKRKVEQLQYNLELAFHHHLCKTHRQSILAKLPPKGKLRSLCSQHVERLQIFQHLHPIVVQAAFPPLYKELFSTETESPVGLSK

For `O=[N+]([O-])c1c(Cl)c(Cl)c(Cl)c(Cl)c1Cl`, the Potency in [1] was over 92 µM. Besides, the Potency entry in [2], in experiment [3], in [6], in experiment [7], in [8] and in experiment [9] was “inactive” each time. In addition, the Potency entry in experiment [13], in [15] and in experiment [16] was “inactive” throughout. The result in experiment [4], in experiment [5], in experiment [10], in experiment [11] and in experiment [12] was inactive. In addition, the activation in experiment [14] is -1.05% and 4.15%. Further, in [17], the max response was -5.67% and 10.2%.
In the case of `Nc1ccc(Oc2ccc(N)cc2)cc1`, the Potency entry in [2], in experiment [3], in experiment [6], in experiment [19], in [8] and in experiment [9] was “inactive” throughout. Also, the Potency result in experiment [13], in experiment [15] and in experiment [16] was “inactive” each time. The molecule was called inactive in [4], in [5] and in [10]. In experiment [18], the caspase-3 activation is -2.14%. The activation in [14] was -4.54% and -10.7%. Also, in experiment [17], the max response was -2.21% and -13%.
Take `C=CCCC#N`: the Potency entry in [2], in experiment [3], in experiment [6], in experiment [19], in experiment [7] and in experiment [8] was “inactive” each time. In addition, the Potency result in experiment [9], in [13], in experiment [15] and in experiment [16] was “inactive” in each case. For the same molecule, the call in experiment [20], in experiment [4], in experiment [5], in [10], in [11] and in [12] was inactive. Moreover, the caspase-3 activation in experiment [18] is -0.209%. Besides, the activation in experiment [14] is -2.14%. The max response in experiment [17] is -16.2%.
As to `O=[N+]([O-])/C=C/c1ccccc1`, the Potency is 12.6 µM (active) in experiment [2], 25.1 µM (active) in experiment [3], 25.1 µM (active) in experiment [19] and 50.1 µM (active) in experiment [7]. The call in experiment [5], in experiment [10], in experiment [11] and in experiment [12] was inactive. Moreover, the Potency result in [6], in experiment [13], in experiment [15] and in experiment [16] was “inactive” each time. The caspase-3 activation in experiment [18] was -2.17%. Moreover, the activation in experiment [14] was 10.5%. Further, the max response in [17] is -1.14%.
For the molecule `CCCCC#N`, the Potency in experiment [1] was over 92 µM. The Potency result in [2], in [3], in experiment [6], in [19], in [7] and in experiment [8] was “inactive” each time. For the same molecule, the Potency result in [9], in experiment [13], in experiment [15] and in experiment [16] was “inactive” throughout. For the same molecule, the result in experiment [20], in experiment [4], in experiment [5] and in experiment [10] was inactive. In experiment [18], the caspase-3 activation was -1.9%. Further, the activation in experiment [14] is -7.46%. Also, the max response in experiment [17] was -5.38%.
Turning to `CC(C)(C)c1ccccc1O`, the Potency in experiment [1] was over 92 µM. Also, the Potency entry in [2], in experiment [3], in experiment [6], in [19], in experiment [8] and in experiment [9] was “inactive” each time. The Potency entry in experiment [13] and in experiment [16] was “inactive” in each case. Also, the result in [20], in experiment [4], in experiment [10], in experiment [11] and in [12] was inactive. For the same molecule, the caspase-3 activation in experiment [18] was -1.2%. The max response in experiment [17] is -8.15% and -10.7%.
With `BrC(Br)Br`, the Potency in experiment [1] was over 92 µM. Further, the Potency entry in experiment [2], in experiment [3], in experiment [6], in [19], in [7] and in experiment [8] was “inactive” in each case. Also, the Potency result in experiment [9], in experiment [13], in experiment [15] and in experiment [16] was “inactive” each time. In addition, the call in experiment [20], in experiment [4], in experiment [5], in experiment [10], in [11] and in experiment [12] was inactive.
